Screens from PubChem.
TDP1 inh – qHTS Assay for Inhibitors of Tyrosyl-DNA Phosphodiesterase (TDP1); Potency, µM (series often up to 130 µM), without a hit: at the highest dose activity change, negative = inhibition, most hits filed as inhibitors; AID 485290, 2010; 0.28% of 350,000 active; recombinant TDP1, AlphaScreen DNA substrate cleavage; Tyrosyl-DNA phosphodiesterase 1 (Homo sapiens), Q9NUW8; note: potency is the fitted concentration of half-maximal effect; % is set by controls: 0 for no effect and ±100 for the full control effect; nearly all actives have a fitted effect of over 40% in size
Target sequence (Q9NUW8 whole entry, looked up): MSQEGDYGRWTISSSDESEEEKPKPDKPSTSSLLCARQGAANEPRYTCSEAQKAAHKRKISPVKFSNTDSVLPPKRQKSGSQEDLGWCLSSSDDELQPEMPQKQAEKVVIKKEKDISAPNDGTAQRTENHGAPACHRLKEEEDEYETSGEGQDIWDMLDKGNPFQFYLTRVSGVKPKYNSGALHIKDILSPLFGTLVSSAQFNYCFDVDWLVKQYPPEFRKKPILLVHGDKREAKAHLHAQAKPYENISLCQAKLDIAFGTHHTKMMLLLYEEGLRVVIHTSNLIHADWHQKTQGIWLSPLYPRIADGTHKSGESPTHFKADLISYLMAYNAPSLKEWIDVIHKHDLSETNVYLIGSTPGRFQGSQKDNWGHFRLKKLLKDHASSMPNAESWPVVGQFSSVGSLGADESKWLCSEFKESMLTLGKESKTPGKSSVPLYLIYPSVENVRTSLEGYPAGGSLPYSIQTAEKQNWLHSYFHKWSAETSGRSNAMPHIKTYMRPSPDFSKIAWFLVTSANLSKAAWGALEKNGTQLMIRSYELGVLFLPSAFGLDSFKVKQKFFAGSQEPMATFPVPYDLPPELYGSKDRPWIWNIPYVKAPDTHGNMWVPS
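Signal: AlphaScreen proximity between streptavidin donor and anti-FITC acceptor beads on intact substrate. Reaction: Tdp1 1 nM, substrate 15 nM final, 5 min RT after 15 min compound preincubation.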
TDP1 cell noCPT – qHTS for Inhibitors of human tyrosyl-DNA phosphodiesterase 1 (TDP1): qHTS in cells in absence of CPT; 15% of 420,000 active; Potency, µM (top dose mostly 46.2 µM), inactives show top-dose activity change, negative = growth inhibition, most hits filed as inhibitors; DT40 Tdp1-/- hTDP1 cells, no CPT, ATP luminescence, 48 h; note: potency is the fitted concentration of half-maximal effect; % is set by controls: 0 for no effect and ±100 for the full control effect; nearly all actives have a fitted effect of over 55% in size
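Luminescent ATP content (CellTiter-Glo) served as the growth readout. Knockout chicken DT40 cells expressing human TDP1 were exposed to compounds without camptothecin for a minimum 48 hr at 37 °C.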
DT40 TDP1 CPT – qHTS for Inhibitors of human tyrosyl-DNA phosphodiesterase 1 (TDP1): qHTS in cells in presence of CPT | chicken DT40 Tdp1-/-;hTDP1 cells + 20 nM CPT, ATP luminescence, 48 h | Potency, µM (highest dose often 46.2 µM), for the others: at the top dose activity change, negative = growth inhibition, usual class: inhibitors | 12% of 420,000 active; note: potency is the fitted concentration of half-maximal effect; % is set by controls: 0 for no effect and ±100 for the full control effect; nearly all actives have a fitted effect of over 55% in size
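Cell growth measured by CellTiter-Glo luminescence after a minimum 48 h, 37 C compound exposure with 20 nM CPT in Tdp1-knockout DT40 cells stably expressing hTDP1, seeded 400/well; qHTS titration format.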
TGFb inhibitor – qHTS for Inhibitors of TGF-b; HepG2 CAGA-GFP TGF-b/SMAD3 reporter, GFP fluorescence, 18 h; TGF-beta stimulated, 500 pg/mL final; Potency, µM (top dose mostly 46.1 µM), without a hit: at the highest dose activity, negative = inhibition, actives largely listed as inhibitors; AID 588855, 2011; 1.2% of 410,000 active; note: potency is the fitted concentration of half-maximal effect; % is set by controls: 0 for no effect and ±100 for the full control effect; nearly all actives have a fitted effect of over 65% in size
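HEPG2 CAGA-GFP cells (1000/well, DMEM with 1% FBS) were pre-incubated 2 h at 37 degrees C, given compound by pin tool, then stimulated with TGF-beta at 500 pg/mL final for 18 h before per-cell GFP fluorescence imaging.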
IL1B secr inh – qHTS for Inhibitors of Inflammasome Signaling: IL-1-beta AlphaLISA Primary Screen; THP-1 LPS/ATP IL-1B secretion, AlphaLISA, 16 h; stronger effect = lower value; activity change, % at 57.5 µM; 4.7% of 360,000 active; in the data active = activity change below about -50%; inconclusive = mostly about -30% to -49%; note: % is set by controls: 0 for no effect and ±100 for the full control effect
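THP-1 cells pretreated 1 hr with compounds (up to 57.5 uM final), then stimulated with LPS (250 ng/mL final) plus ATP (1.25 mM final); secreted IL-1B measured by AlphaLISA after 16 hr, decreased signal indicating inhibition.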
HepG2 viability – qHTS for Inhibitors of TGF-b: Cytotox Counterscreen; HepG2 CAGA-GFP viability, ATP luminescence, 18 h; Potency, µM (highest dose often 46.1 µM), for inactives: at the highest dose activity change, negative = cytotoxicity, actives largely listed as cytotoxic; 0.76% of 410,000 active; AID 588856, 2011; note: potency is the fitted concentration of half-maximal effect
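HepG2 CAGA-GFP cells (1000/well, DMEM with 1% FBS) received compound, then TGF-beta at 500 pg/mL final, and were incubated 18 hours at 37 degrees C. Viability was read by CellTiter-Glo luminescence. Media-only wells were set as complete cell-killing and DMSO as no toxicity.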
Numbers without * were called inactive; ? = inconclusive; nt = no result given; [ ] = another dose, or the depositor's remark. An excerpt weighted towards active compounds, which were near 19% of everything screened. Unless noted, calls come from the whole dose curve; as a rule, active = well fitted curve in the direction sought with a large enough effect; inconclusive = small, poorly fitted or top-dose-only effect, or another doubt; inactive = no such curve, though single readings can be large; an effect the other way counts as inactive or inconclusive.

SMILES	TDP1 inh	TDP1 cell noCPT	DT40 TDP1 CPT	TGFb inhibitor	IL1B secr inh	HepG2 viability
COc1ccc([N+](=O)[O-])cc1NCC(=O)Nc1cc(S(=O)(=O)N2CCCCC2)ccc1C	0%	23µM*	15µM*	?	-1	-3%
COc1cc(-c2noc(-c3cc(C(C)C)[nH]n3)n2)cc(OC)c1OC	8%	21µM*	?	-15%	nt	-43%
COc1ccc([C@@]23Oc4cc(OC)cc(OC)c4[C@]2(O)[C@H](O)[C@H](C(=O)N(C)C)[C@H]3c2ccccc2)cc1	nt	0.0092µM*	0.0073µM*	-115%	-3	-4%
C[C@@H]1CCCCO[C@H](CN(C)C(=O)Nc2ccc3c(c2)OCO3)[C@@H](C)CN([C@H](C)CO)C(=O)c2cc(NS(=O)(=O)c3ccc(F)cc3)ccc2O1	nt	21µM*	?	-12%	-29	-28%
COc1cc(-c2cc(NC=O)c3ncc(-c4ccc(C(C)=O)cc4)n3c2)ccc1O	nt	8.2µM*	9.2µM*	?	14	-31%
CCN(CC)S(=O)(=O)c1cccc(NC(=O)C2CC(=O)N(c3ccc4c(c3)OCCO4)C2)c1 (stereo not given)	2%	?	9%	-14%	42	1%
CC1CCC(NC(=O)Cn2c3c(c(-c4ccccc4Cl)cc2=O)CCC3)CC1 (stereo not given)	5%	13µM*	16µM*	0%	-16	-29%
COCCn1c(C)cc(C(=O)CSc2nnnn2C2CCCC2)c1C	7%	2%	-20%	-19%	2	-6%
CCOC(=O)c1c(C)oc2nc(C)nc(NCc3cccc(Cl)c3)c12	-3%	21µM*	?	16%	nt	2%
Cn1c(=O)c2cc(NC(=O)NCc3ccc(Cl)cc3Cl)ccc2n1Cc1ccc(F)cc1	nt	?	?	?	0	-29%
Cc1c(/C=N/NC(=O)c2ccc(Br)o2)cnn1C	4%	2%	18%	19%	20	18%
OC(COc1ccccc1)CN1CCN(C(c2ccccc2)c2ccccc2)CC1 (stereo not given)	8%	?	?	14µM*	?	-53%
CCOC(=O)c1c(NC(=O)CN2C(=O)NC3(CCCCC3)C2=O)sc(C)c1-c1ccc(C)cc1	5%	21µM*	18µM*	?	-2	-10%
Cc1[nH]c2ccccc2c1/C=C/c1nc2ccccc2c(=O)n1-c1cccc([N+](=O)[O-])c1	5%	18µM*	?	-1%	1	-17%
CCN(C)c1ccc(/C=C/c2ccnc3ccccc23)cc1	nt	11µM*	11µM*	82%	nt	-14%
C(=N\Nc1ccc2ccccc2n1)/c1ccc2c(c1)OCCO2	5%	?	?	16µM*	0	-65%
O=c1[nH]c(-c2cccnc2)nc2ccccc12	-2%	-5%	-28%	-11%	27	-18%
CCCCN(C)C(=O)C1CCCN(S(=O)(=O)c2ccc3c(c2)oc(=O)n3C)C1 (stereo not given)	nt	-11%	?	-8%	-5	-2%
O=C(NC1CCN(C(=O)N2c3ccccc3Sc3ccccc32)CC1)c1ccccc1Cl	4%	23µM*	?	?	-59*	0%
CCCN(CCC)C(=O)c1cc(-c2ccc3c(c2)OCO3)nc2ccccc12	-4%	15µM*	15µM*	-23%	-14	-5%
COCCn1c(SCC(=O)N2CCCc3ccccc32)nc2ccccc2c1=O	-2%	16µM*	?	-17%	?	-20%
c1ccc(-c2cn3nc(-c4ccccc4)c(-c4ccccc4)nc3n2)cc1	?	?	?	57%	-55*	2%
